This test concerns MDA-MB-468 breast. Kind of test: NCI-60 one-dose screen, 48 h (100 = growth as untreated, 0 = no growth, -100 = all killed). Conditions: 10 µM unless noted.

Several values for one entry are separate records, joined by “and”; a condition that tells them apart may be missing. Identical values can stand only once. Compounds without any hit were thinned out: in the full panel of roughly 83,000, 20% have a hit.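 Cells were grown in 96-well plates and exposed to the test compound at a single concentration for 48 hours; results are reported as percent growth, with values below 10 considered active.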 Values without a mark were called inactive. Activity calls are given as the source filed them.

Regarding `O=S(=O)(Nc1ncccn1)c1ccc(NC2Nc3nc4ccccc4nc3S2)cc1` (stereo not given), the growth was 95.5%. For the molecule `O=C1c2cc3c(cc2-c2c1c1ccc(F)cc1c(=O)n2C[C@H](O)[C@@H](O)[C@H](O)CO)OCO3`, the growth is -45.2% (active). Take `C#CCN(C)Cc1ccccc1`: the growth was 96.1% and 122%. In the case of `Cc1cc2c(cc1C)NC1=C(N2)OC(c2c3ccccc3cc3ccccc23)C1=O` (stereo not given) it was -18.6% (active); in that of `CCOC(=O)C1=C(N)Oc2c(sc3c(C)cccc23)C1c1ccc(Cl)cc1` (stereo not given), -2.2% (active); in that of `CC/C(=C(/c1ccc(Cl)cc1)c1ccc(OCCCN(C)C)cc1)c1ccc(OC)cc1`, 51.7%. In the case of `CC1=NN(c2ccccc2)C(=O)C1C(=O)c1ccccc1` (stereo not given) it was 83.4%; in that of `Cc1ccc(NC(=O)Nc2nc3ccc([N+](=O)[O-])cc3s2)cc1`, -15.6% (active); in that of `Cc1ccc(-c2n[nH]c(=O)c3noc(-c4ccc(C)cc4)c23)cc1`, -8.93% (active). In the case of `O=C1N(Cc2ccccc2Cl)c2ccccc2C12NN=C(c1ccccc1)S2` (stereo not given) it was 57.2%; in that of `CCOC(=O)C1=C(Nc2ccc(OC)cc2)C(N)=NC1=N`, 31.9%. As to `N#C/C(=C\c1ccc(-c2cc(C(F)(F)F)ccc2Cl)o1)c1nc(-c2ccco2)cs1`, the growth was -3.16% (active).

For the molecule `COC(=O)c1nc(-c2ccccc2)oc1S(=O)(=O)n1nc(-c2ccccc2)cc1N`, the growth was 74.6%. In the case of `COc1cc2oc(-c3cccc(NC(=O)Nc4ccc5c(c4)OCO5)c3)cc(=O)c2c(OC)c1OC` it was 75.2%; in that of `COc1ccc2c(c1)sc1nc(-c3ccccc3)c(-c3ccsc3)n12`, 32.5%.

As for `O=S(=O)(NCC[C@@H]1C[C@H]1c1ccc2ccccc2c1)c1ccc(C(F)(F)F)cc1`, the growth is 72.3%. In the case of `CCOC(=O)CCCCCCCCC(=O)OCC` it was 104%. With `Cn1c(=O)c2[nH]c(=S)n(Cc3ccccc3)c2n(C)c1=O`, the growth was 115%. In the case of `NC(N)=Nc1ccc(Oc2cccc(Nc3ccc(Br)c(C(F)(F)F)c3)c2)cn1` it was -80.3% (active); in that of `Cc1ccc(C2=NN(c3ccc(S(C)(=O)=O)cc3)C(=O)CC2)cc1`, 23.9%; in that of `CCOC(=O)N1C2CCC(C2)N1C(=O)OCC`, 105%. Then `Cc1c2ccncc2c(C)c2c1c1ccccc1n2CCCCCC(=O)O`, with 86.3%; and `COc1ccc([C@H]2[C@H](C(=O)Nc3cccnc3)c3ccccc3C(=O)N2c2ccccc2)cc1`, with 97.7%. In the case of `N/C(=C\C(=O)n1nc(-c2ccccc2)cc1N)c1ccccc1` it was 19.2%.

Take `O=C(c1nc2ccccc2[nH]1)C1C(c2ccc([N+](=O)[O-])cc2)C2CC3CCCCC3N2[C@@]12C(=O)Nc1cc(Cl)ccc12` (stereo not given in full): the growth is -1.98% (active). In the case of `COc1ccc2cc(C3=CC(=O)CCC3)ccc2c1` it was 100%; in that of `CCS(=O)(=O)N[C@@H]1O[C@H](COC(C)=O)C(OC(C)=O)[C@H](OC(C)=O)C1OC(C)=O` (stereo not given in full), 100%. In the case of `CCOC(C)=N` it was 117%.

Consider `COc1ccc(-c2cc(-c3ccc(N(C)C)cc3)nc(NC(=O)c3ccncc3)n2)cc1`, for which the growth was 75.5%.

For `COC1=CC(c2ccc[nH]2)=N/C1=C\c1[nH]c(C)c(C(=O)CCCCCCCCC(=O)O[C@H]2CC[C@H]3C4CCc5cc(O)ccc5C4CC[C@]23C)c1C` (stereo not given in full), the growth was 37.5%. Take `COc1cc(/C=C/c2cc(/C=C/c3ccc(O)c(OC)c3)n(C(=O)Nc3ccc(C)cc3C)n2)ccc1O`: the growth was -30.3% (active). In the case of `NC(CSC(c1ccccc1)(c1ccccc1)c1ccc(F)cc1)C(=O)O` (stereo not given) it was -41% (active); in that of `c1coc(CSc2ncnc3nc[nH]c23)c1`, 96%; in that of `Cc1cc(O)c(C(C)C)cc1N=O`, 62.6% and 104%.

`O=S(=O)(/N=C1C=C/C(=N\S(=O)(=O)c2ccccc2)c2ccccc2\1)c1ccccc1`: the growth is 79.3%. Then `Nc1ccc(Sc2ccc([N+](=O)[O-])c3nonc23)cc1`, with 67.3%; and `CN1CCN(c2nc(NCCCNc3ccnc4cc(Cl)ccc34)c3ccccc3n2)CC1`, with 54.6%; and `CCOC(=O)c1cc(C(=O)OCC)c(C)nc1C`, with 109%.

Regarding `C[N+](C)(CCOC(c1ccccc1)c1ccccc1)CC(=O)OCc1ccccc1`, the growth is 100%.

Consider `COc1ccc(Cn2cc3c(c2-c2ccccc2)CC(C)(C)c2cnoc2-3)cc1`, for which the growth is 3.53% (active).

The values are drawn from PubChem BioAssay (NCI).
